# Inconclusive results are not listed. Entries that show only a call come without a potency. The source made the active and inactive calls. Calls come from the whole dose curve; as a rule, active = well fitted curve in the direction sought with a large enough effect; inconclusive = small, poorly fitted or top-dose-only effect, or another doubt; inactive = no such curve, though single readings can be large; an effect the other way counts as inactive or inconclusive.
# Columns and labels:
# [1] = Quantitative High-Throughput drug screen in 47 multiple myeloma cell lines against the NCATS MIPE library collection: KMM1_JCRB cell viability assay (AID 1918960); note: nearly all actives have a fitted effect of over 30% in size
# Method in brief: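 Here, 48 h treatment with MIPE 4.0 agents at 37 °C preceded an ATP luminescence read. Plating density was 500 cells per well.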
# [2] = Quantitative High-Throughput drug screen in 47 multiple myeloma cell lines against the NCATS MIPE library collection: Karpas417_ECACC cell viability assay (AID 1918961); conditions: Karpas417 myeloma viability, CellTiter-Glo ATP luminescence, 48 h; viability (% of DMSO): at 45.8 µM (top of the series)
# Method in brief: (§1)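 We plated 500 myeloma cells per well, pinned in MIPE 4.0 compounds, and incubated for 48 hours at 37C. ATP was then quantified with CellTiter-Glo, with DMSO and media-only wells defining 100% and 0%.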
# [3] = Quantitative High-Throughput drug screen in 47 multiple myeloma cell lines against the NCATS MIPE library collection: KHM11_PLB cell viability assay (AID 1918962); note: nearly all actives have a fitted effect of over 35% in size
# Method in brief: (§2)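 Primary qHTS used for cherry-picking: cells at 500/well, library compounds for 48 h (37C, 5% CO2), luminescent ATP assay.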
# [4] = Quantitative High-Throughput drug screen in 47 multiple myeloma cell lines against the NCATS MIPE library collection: JIM3_ECACC cell viability assay (AID 1918963; note: nearly all actives have a fitted effect of over 35% in size)
# Method in brief: as §2
# [5] = Quantitative High-Throughput drug screen in 47 multiple myeloma cell lines against the NCATS MIPE library collection: JIM1_ECACC cell viability assay (AID 1918964)
# Method in brief: as §2
# [6] = Quantitative High-Throughput drug screen in 47 multiple myeloma cell lines against the NCATS MIPE library collection: INA6_PLB cell viability assay (AID 1918965; note: nearly all actives have a fitted effect of over 55% in size)
# Method in brief: as §1
# [7] = Quantitative High-Throughput drug screen in 47 multiple myeloma cell lines against the NCATS MIPE library collection: H1112_PLB cell viability assay (AID 1918967; note: nearly all actives have a fitted effect of over 30% in size)
# Method in brief: as §2
# [8] = Quantitative High-Throughput drug screen in 47 multiple myeloma cell lines against the NCATS MIPE library collection: KMS27_JCRB cell viability assay (AID 1918970); note: nearly all actives have a fitted effect of over 30% in size
# Method in brief: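 Luminescent ATP read-out (CellTiter-Glo, 5 min at room temperature) after 48 h compound exposure of 500 KMS27_JCRB cells per well; DMSO wells define full viability and media-only wells zero.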
# [9] = Quantitative High-Throughput drug screen in 47 multiple myeloma cell lines against the NCATS MIPE library collection: KMS20_JCRB cell viability assay (AID 1918973); note: nearly all actives have a fitted effect of over 45% in size
# Method in brief: as §2
# [10] = Quantitative High-Throughput drug screen in 47 multiple myeloma cell lines against the NCATS MIPE library collection: MMM1_PLB cell viability assay (AID 1918976); note: nearly all actives have a fitted effect of over 35% in size
# Method in brief: (§3)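 Plated at 500 cells per well, myeloma lines received MIPE 4.0 compounds by pin tool. Following 48 h culture at 37 °C, CellTiter-Glo luminescence gave viability relative to DMSO and media-only controls.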
# [11] = Quantitative High-Throughput drug screen in 47 multiple myeloma cell lines against the NCATS MIPE library collection: NCIH929_DSMZ cell viability assay (AID 1918978); note: nearly all actives have a fitted effect of over 35% in size
# Method in brief: as §3
# [12] = Quantitative High-Throughput drug screen in 47 multiple myeloma cell lines against the NCATS MIPE library collection: OCIMY1_PLB cell viability assay (AID 1918979); note: nearly all actives have a fitted effect of over 35% in size
# Method in brief: as §3
# [13] = Quantitative High-Throughput drug screen in 47 multiple myeloma cell lines against the NCATS MIPE library collection: JJN3_DSMZ cell viability assay (AID 1918966; note: nearly all actives have a fitted effect of over 50% in size)
# Method in brief: as §2
# [14] = Quantitative High-Throughput drug screen in 47 multiple myeloma cell lines against the NCATS MIPE library collection: KMS12BM_JCRB cell viability assay (AID 1918971); note: nearly all actives have a fitted effect of over 35% in size
# Method in brief: (§4)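 Myeloma cell lines, 500 cells per well, exposed to MIPE 4.0 library compounds for 48 h at 37C, 5% CO2. Viability from ATP by CellTiter-Glo luminescence; normalised to DMSO (100%) and media-only (0%) wells.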
# [15] = Quantitative High-Throughput drug screen in 47 multiple myeloma cell lines against the NCATS MIPE library collection: MM1S_ATCC cell viability assay (AID 1918980); note: nearly all actives have a fitted effect of over 45% in size
# Method in brief: as §3
# [16] = Quantitative High-Throughput drug screen in 47 multiple myeloma cell lines against the NCATS MIPE library collection: MM1R_ATCC cell viability assay (AID 1918981); note: nearly all actives have a fitted effect of over 35% in size
# Method in brief: as §3
# [17] = Quantitative High-Throughput drug screen in 47 multiple myeloma cell lines against the NCATS MIPE library collection: Karpas25_ECACC cell viability assay (AID 1918968; note: nearly all actives have a fitted effect of over 35% in size)
# Method in brief: as §2
# [18] = Quantitative High-Throughput drug screen in 47 multiple myeloma cell lines against the NCATS MIPE library collection: KMS26_JCRB cell viability assay (AID 1918975); note: nearly all actives have a fitted effect of over 45% in size
# Method in brief: as §4
# [19] = Quantitative High-Throughput drug screen in 47 multiple myeloma cell lines against the NCATS MIPE library collection: MOLP8_DSMZ cell viability assay (AID 1918977); note: nearly all actives have a fitted effect of over 45% in size
# Method in brief: as §3
# [20] = Quantitative High-Throughput drug screen in 47 multiple myeloma cell lines against the NCATS MIPE library collection: KMS12PE_JCRB cell viability assay (AID 1918972); note: nearly all actives have a fitted effect of over 30% in size
# Method in brief: as §1
# Potency is the fitted concentration of half-maximal effect.
smiles,measurement,setting,value
CCn1cc(C(=O)O)c(=O)c2cc(F)c(N3CCNCC3)cc21,Potency,[1],inactive
same,Potency,[2],inactive
same,Potency,[3],inactive
same,Potency,[4],inactive
same,Potency,[5],inactive
same,Potency,[6],inactive
same,Potency,[7],inactive
same,Potency,[8],inactive
same,Potency,[9],inactive
same,Potency,[10],inactive
same,Potency,[11],inactive
same,Potency,[12],inactive
COc1cc2c(Nc3ccc(Br)cc3F)ncnc2cc1OCC1CCN(C)CC1,Potency,[1],inactive
same,Potency,[2],inactive
same,Potency,[4],inactive
same,Potency,[6],9350 nM (active)
same,Potency,[13],18700 nM (active)
same,Potency,[14],18700 nM (active)
same,Potency,[11],8330 nM (active)
same,Potency,[15],23500 nM (active)
same,Potency,[16],23500 nM (active)
COc1nc(N)nc2c1ncn2[C@@H]1O[C@H](CO)[C@@H](O)[C@@H]1O,Potency,[1],inactive
same,Potency,[2],inactive
same,Potency,[4],inactive
same,Potency,[5],inactive
same,Potency,[13],13200 nM (active)
same,Potency,[7],inactive
same,Potency,[17],inactive
same,Potency,[14],inactive
same,Potency,[18],inactive
same,Potency,[19],inactive
same,Potency,[11],inactive
same,Potency,[12],inactive
Nc1ccc(S(=O)(=O)Nc2ccccn2)cc1,Potency,[1],inactive
same,Potency,[2],inactive
same,Potency,[4],inactive
same,Potency,[6],inactive
same,Potency,[7],inactive
same,Potency,[8],inactive
same,Potency,[20],inactive
same,Potency,[18],inactive
same,Potency,[19],inactive
same,Potency,[11],inactive
same,Potency,[12],inactive
same,Potency,[16],inactive
O=C(O)c1cccnc1,Potency,[1],inactive
same,Potency,[2],inactive
same,Potency,[3],18700 nM (active)
same,Potency,[4],inactive
same,Potency,[6],inactive
same,Potency,[7],inactive
same,Potency,[20],inactive
same,Potency,[19],inactive
same,Potency,[11],inactive
same,Potency,[12],inactive
same,Potency,[15],inactive
CNS(=O)(=O)Cc1ccc2[nH]cc(CCN(C)C)c2c1,Potency,[1],inactive
same,viability (% of DMSO),[2],103% (active)
same,Potency,[4],inactive
same,Potency,[5],inactive
same,Potency,[7],inactive
same,Potency,[8],inactive
same,Potency,[14],inactive
same,Potency,[18],inactive
same,Potency,[11],inactive
same,Potency,[16],inactive
CC(C(=O)O)c1ccc2c(c1)CC(=O)c1ccccc1S2 (configuration not stated),Potency,[1],inactive
same,Potency,[2],20.9 nM (active)
same,Potency,[4],inactive
same,Potency,[6],inactive
same,Potency,[7],inactive
same,Potency,[14],inactive
same,Potency,[19],inactive
same,Potency,[11],inactive
same,Potency,[12],inactive
same,Potency,[15],2960 nM (active)
CNS(=O)(=O)CCc1ccc2[nH]cc(C3CCN(C)CC3)c2c1,Potency,[1],18700 nM (active)
same,Potency,[2],16600 nM (active)
same,Potency,[3],1180 nM (active)
same,Potency,[4],2350 nM (active)
same,Potency,[6],2090 nM (active)
same,Potency,[13],41.8 nM (active)
same,Potency,[17],935 nM (active)
same,Potency,[14],2640 nM (active)
same,Potency,[9],935 nM (active)
same,Potency,[18],2960 nM (active)
same,Potency,[19],inactive
same,Potency,[11],332 nM (active)
same,Potency,[15],469 nM (active)
CCN1CCCC1CNC(=O)c1cc(S(N)(=O)=O)ccc1OC (configuration not stated),Potency,[1],inactive
same,Potency,[2],inactive
same,Potency,[3],inactive
same,Potency,[5],inactive
same,Potency,[20],inactive
same,Potency,[18],inactive
same,Potency,[11],inactive
same,Potency,[12],inactive
Nc1nc(F)nc2c1ncn2[C@@H]1O[C@H](CO)[C@@H](O)[C@@H]1O,Potency,[1],526 nM (active)
same,Potency,[2],46.9 nM (active)
same,Potency,[3],187 nM (active)
same,Potency,[4],662 nM (active)
same,Potency,[5],93.5 nM (active)
same,Potency,[6],166 nM (active)
same,Potency,[13],235 nM (active)
same,Potency,[7],526 nM (active)
same,Potency,[17],296 nM (active)
same,Potency,[8],662 nM (active)
same,Potency,[14],209 nM (active)
same,Potency,[20],235 nM (active)
same,Potency,[9],264 nM (active)
same,Potency,[18],235 nM (active)
same,Potency,[19],166 nM (active)
same,Potency,[11],209 nM (active)
same,Potency,[12],469 nM (active)
same,Potency,[15],209 nM (active)
same,Potency,[16],166 nM (active)
CCOC(=O)c1ccc(C#Cc2ccc3c(c2)C(C)(C)CCS3)nc1,Potency,[1],inactive
same,viability (% of DMSO),[2],132% (active)
same,Potency,[4],18700 nM (active)
same,Potency,[6],inactive
same,Potency,[7],20900 nM (active)
same,Potency,[8],inactive
same,Potency,[20],11800 nM (active)
same,Potency,[18],inactive
CCOC(=O)[C@H](CCc1ccccc1)N[C@H]1CS[C@H](c2cccs2)CN(CC(=O)O)C1=O,Potency,[1],1050 nM (active)
same,Potency,[2],264 nM (active)
same,Potency,[4],inactive
same,Potency,[5],1320 nM (active)
same,Potency,[6],2960 nM (active)
same,Potency,[13],16600 nM (active)
same,Potency,[8],296 nM (active)
same,Potency,[14],23500 nM (active)
same,Potency,[20],1660 nM (active)
same,Potency,[18],18700 nM (active)
same,Potency,[10],16600 nM (active)
same,Potency,[19],20900 nM (active)
same,Potency,[11],5900 nM (active)
same,Potency,[15],418 nM (active)
NCCCC(O)(P(=O)(O)O)P(=O)(O)O,Potency,[1],inactive
same,Potency,[2],inactive
same,Potency,[3],inactive
same,Potency,[4],inactive
same,Potency,[17],16600 nM (active)
same,Potency,[8],inactive
same,Potency,[20],inactive
same,Potency,[9],inactive
same,Potency,[18],inactive
same,Potency,[19],inactive
same,Potency,[11],inactive
same,Potency,[15],11800 nM (active)
same,Potency,[16],inactive
CCc1cc(C(N)=S)ccn1,Potency,[1],inactive
same,Potency,[2],inactive
same,Potency,[3],inactive
same,Potency,[4],inactive
same,Potency,[5],inactive
same,Potency,[7],inactive
same,Potency,[8],inactive
same,Potency,[14],inactive
same,Potency,[20],inactive
same,Potency,[19],inactive
same,Potency,[12],inactive
CCC(=O)O[C@]1(C(=O)SCF)[C@H](C)C[C@H]2[C@@H]3C[C@H](F)C4=CC(=O)C=C[C@]4(C)[C@@]3(F)[C@@H](O)C[C@@]21C,Potency,[1],inactive
same,Potency,[2],inactive
same,Potency,[4],inactive
same,Potency,[5],inactive
same,Potency,[13],inactive
same,Potency,[14],inactive
same,Potency,[18],inactive
same,Potency,[19],inactive
same,Potency,[16],inactive
Cc1ccc(S(=O)(=O)N[C@@H](Cc2ccccc2)C(=O)CCl)cc1,Potency,[1],13200 nM (active)
same,Potency,[2],11800 nM (active)
same,Potency,[3],16600 nM (active)
same,Potency,[4],13200 nM (active)
same,Potency,[6],5900 nM (active)
same,Potency,[13],18700 nM (active)
same,Potency,[17],9350 nM (active)
same,Potency,[8],13200 nM (active)
same,Potency,[14],18700 nM (active)
same,Potency,[20],16600 nM (active)
same,Potency,[18],18700 nM (active)
same,Potency,[19],14800 nM (active)
same,Potency,[11],10500 nM (active)
same,Potency,[12],23500 nM (active)
same,Potency,[15],11800 nM (active)
same,Potency,[16],16600 nM (active)

# Reference: PubChem BioAssay (NCATS)
